Laboratory results reported in PubChem BioAssay AID1851 (National Center for Advancing Translational Sciences (NCATS), 2009).
“And” between values parts separate entries of the source, which are not always exact repeats. Identical values can stand only once. Screen size: about 16,000 compounds; about 5,800 (36%) were called active. About 23% were inconclusive and are not listed. This is one part of the list. Unmarked numbers belong to inactive results. Calls come from the whole dose curve; as a rule, active = well fitted curve in the direction sought with a large enough effect; inconclusive = small, poorly fitted or top-dose-only effect, or effect the other way; inactive = no such curve, though single readings can be large or run the other way.
% is set by controls: 0 for no effect and ±100 for the full control effect.

What follows are compounds tested against Cytochrome P450 2C19 (Homo sapiens) (UniProt P33261) (assay: Cytochrome panel assay with activity outcomes). Conditions: recombinant CYP, pro-luciferin dealkylation, luminescence, p450-cyp2c19; series mostly up to 57.1 µM; activity, negative = inhibition: at the top concentration.
Chain of Cytochrome P450 2C19 (Homo sapiens) (P33261 whole entry, looked up): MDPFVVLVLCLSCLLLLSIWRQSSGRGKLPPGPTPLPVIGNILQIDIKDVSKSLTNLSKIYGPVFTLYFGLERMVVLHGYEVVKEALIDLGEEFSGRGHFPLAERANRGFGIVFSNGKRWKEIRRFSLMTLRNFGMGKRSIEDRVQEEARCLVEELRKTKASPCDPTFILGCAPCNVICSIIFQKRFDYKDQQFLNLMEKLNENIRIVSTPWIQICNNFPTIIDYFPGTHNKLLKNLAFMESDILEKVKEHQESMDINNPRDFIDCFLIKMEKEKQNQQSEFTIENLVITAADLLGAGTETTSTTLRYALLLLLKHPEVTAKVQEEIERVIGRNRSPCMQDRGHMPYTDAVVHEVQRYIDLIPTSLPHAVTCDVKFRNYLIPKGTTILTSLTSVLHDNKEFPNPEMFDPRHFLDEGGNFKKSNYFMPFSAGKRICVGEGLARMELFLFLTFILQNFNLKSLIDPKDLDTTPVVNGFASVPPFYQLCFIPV
In the case of COC(=O)c1[nH]c2ccc(Br)cc2c1NC(=O)CN1CCCc2ccccc21, the AC50 is reported as 7.94 µM (active). For Cc1noc(C)c1C(=O)N1CCC2(CCN(C(=O)Nc3ccccc3)CC2)CC1, the “activity, negative = inhibition” value was -16.5%. For CCN1CCCCC(=N/O)/C(=N/O)CCCC1, the “activity, negative = inhibition” value was 10.8% [at 11.4 µM]. For Cc1ccc(SCCNC(=O)c2ccccc2)cc1, the AC50 was 6.31 µM (active). For CCOC(=O)CN(C(=O)CCC(=O)Nc1cc(C)on1)C(C(=O)NC1CCCC1)c1cccnc1 (stereo unspecified), the AC50 was 28.2 µM (active). In the case of O=C(c1cc(C(F)(F)F)cc(C(F)(F)F)c1)N1CCC[C@@]2(CCN(Cc3nccs3)C2)C1, the “activity, negative = inhibition” value is reported as -12.7%. In the case of O=S(=O)(Nc1ccc(Cc2ccncc2)cc1)c1ccc(Cl)c(Cl)c1, the AC50 is reported as 0.0251 µM (active). In the case of N#C/C(=C\c1ccc(N2CCCC2)c([N+](=O)[O-])c1)c1nc2ccccc2[nH]1, the AC50 is reported as 1 µM (active). In the case of CCCn1c(N)c(C(=O)CSc2nc(C)cs2)c(=O)n(C)c1=O, the AC50 is reported as 10 µM (active). For N#Cc1cccc(-c2cc(-n3ccnc3)ncn2)c1, the AC50 was 0.158 µM (active). In the case of N#Cc1ccc(CN2CCC3(CC2)CCN(S(=O)(=O)c2ccccc2)CC3)cc1, the “activity, negative = inhibition” value is reported as 5.6%. CC(C)OC(=O)C1=C2SCC(=O)N2C(N)=C(C#N)C1 was tested, and the AC50 was 2.51 µM (active). O=C1C(O)=C(O)C(=O)C(O)=C1O gave an activity, negative = inhibition of 17.6% [at 25.6 µM]. CCN1C(=O)[C@H]2[C@H]3[C@H](O)[C@H](O)C/C(=N/OCC(C)C)[C@@H]3CC[C@@H]2C1=O was tested, and the “activity, negative = inhibition” value was -7.39% [at 11.4 µM]. In the case of N[C@H](C(=O)O)[C@H](O)C(=O)O, the “activity, negative = inhibition” value is reported as -18%. With COc1ccc(-c2nc(-c3ccccc3)c(-c3cc([N+](=O)[O-])ccc3C)[nH]2)cc1O the AC50 was 8.91 µM (active). Compound CN[C@@H]1[C@H](O[C@@H]2O[C@H](CO)[C@@H](N)[C@H](O)[C@@H]2O)O[C@H]2C[C@@H](N)[C@@H](O[C@H]3[C@@H](O)[C@H](O)[C@H](N)C[C@@H]3N)O[C@H]2[C@H]1O has an activity, negative = inhibition of -36.8% [at 25.6 µM]. With N=c1sc2ccccc2n1CCS (tested in a mixture with another compound) the AC50 was 1.58 µM (active). With CNc1ncncc1-c1ccc(C(=O)N(C)C)cc1 the AC50 was 25.1 µM (active). In the case of COc1ccc(NC(=O)N2CC3(CCN(C(=O)c4csnn4)CC3)C2)cc1, the “activity, negative = inhibition” value is reported as 18%. With CCC1(C)Cc2c(sc3nnn(CC(=O)Nc4ccc(C)cc4)c(=O)c23)CO1 (stereo unspecified) the AC50 was 10 µM (active). For Cc1nc(SCC(=O)Nc2ccc(N3CCOCC3)cc2)nc(C)c1C, the AC50 was 25.1 µM (active). With Nc1n[nH]c2ccccc12 the activity, negative = inhibition was -23.5% [at 11.4 µM]. Compound O=C(O)c1cc(-c2ccc(-c3ccc(-c4cc(C(=O)O)c5cc(Cl)ccc5n4)cc3)cc2)nc2ccc(Cl)cc12 has an activity, negative = inhibition of -23.2% [at 11.4 µM]. COc1ccc(/C=N/OCc2nc3c4c(ncn3n2)Oc2ccc3ccccc3c2C4c2ccccc2)cc1 (stereo unspecified) was tested, and the AC50 was 0.0794 µM (active). In the case of Cc1c(CCO)c(=O)n(-c2ccccc2)n1S(=O)(=O)c1c(Cl)cc(Cl)cc1Cl, the AC50 is reported as 2.82 µM (active). With CCOc1ccc(NC(=O)c2oc3ccccc3c2NC(=O)CC)cc1 the AC50 was 2.24 µM (active). For O=C(NCc1cccnc1)C1COc2ccccc2O1 (stereo unspecified), the AC50 was 8.91 µM (active). C=CCN1C(=O)CN=C1Nc1ccccc1 was tested, and the AC50 was “inactive”. For COc1ccc(/C=C(\C#N)C(=O)NCC2CCCO2)cc1OC (stereo unspecified), the “activity, negative = inhibition” value was 3.24%. Work on CC[C@@H](CS(=O)(=O)O)[N+](=O)[O-] yielded an activity, negative = inhibition of 45% [at 11.4 µM]. For CCOc1ccc(C(=O)Nc2cccc(-c3cc4ccccc4oc3=O)c2)cc1[N+](=O)[O-], the AC50 was 1.78 µM (active). With Cc1cc(C)n2nc(-c3sccc3-n3cccc3)cc2n1 the AC50 was 7.08 µM (active). CCNc1ncc2nc(-c3cccs3)c(=O)n(CCC#N)c2n1 was tested, and the “activity, negative = inhibition” value was -20.2%. C[n+]1cc2c3c(ccc2c2ccc4cc5c(cc4c21)OCO5)OCO3 was tested, and the AC50 was 6.31 µM (active). In the case of Cc1cc(OC(=O)c2cc(F)c(F)cc2Cl)nc(C)n1, the “activity, negative = inhibition” value is reported as 24.4%. With CCc1cc2c(nc1CC)CCN(CC/C(C)=N/OC[C@@H](C)[C@H](OCc1ccccc1)C(C)C)C2 the activity, negative = inhibition was -15.6% [at 11.4 µM]. For COc1cc(C2C(C#N)=C(N)N(Nc3ccccc3)C3=C2C(=O)CC(C)(C)C3)ccc1OCc1cccc(F)c1 (stereo unspecified), the AC50 was 7.08 µM (active). For C[C@@]12CCC(=O)C=C1CC[C@@H]1[C@@H]2[C@H](O)C[C@]2(C)[C@@H]1CC[C@]2(O)C(=O)COC(=O)CCC(=O)O, the “activity, negative = inhibition” value was 35.7%. With CCOC(=O)c1ccc(Cl)c(NC(=O)c2ccc(-c3ccccc3)cc2)c1 the “activity, negative = inhibition” value was -23.7%. With C=CCN=C1CC(C)(C)CC(=O)/C1=C(\O)c1ccccc1 the AC50 was 25.1 µM (active). Cc1cccc(OCCCCCn2ccnc2)c1 was tested, and the AC50 was 0.0398 µM (active). In the case of Cc1ccc(-c2ccc(=O)n(CC(=O)NCCN(C)C)n2)cc1, the “activity, negative = inhibition” value is reported as -0.291%. In the case of CN(C)c1ccc(-c2cncnc2NCCc2cnc[nH]2)cc1, the AC50 is reported as 0.0794 µM (active). For Cc1nc2c3cnn(-c4ccc(C)c(C)c4)c3ncn2n1, the AC50 was 10 µM (active). O=C(c1ccccc1-c1nc(-c2ccccc2)no1)N1CCOCC1 was tested, and the “activity, negative = inhibition” value was -3.39%. For Cc1ccc(S(=O)(=O)N(C)c2cc(S(=O)(=O)N3CCC(C)CC3)c(C)cc2C)cc1, the AC50 was 3.16 µM (active). For O=C(O)CCC(=O)N1CCOc2ccc(Cl)cc21, the “activity, negative = inhibition” value was -15.9%. NC(=O)Nn1c(CCC(=O)O)ccc1-c1ccc(F)cc1 was tested, and the “activity, negative = inhibition” value was -6.65%. For CNc1nc(-c2cccc(NS(C)(=O)=O)c2)nc2ccccc12, the “activity, negative = inhibition” value was -23.8%. CCCCCCCCCCCCCCCCCC(=O)O[C@H](CC(=O)O)C[N+](C)(C)C was tested, and the “activity, negative = inhibition” value was -2.77%. In the case of COc1ccc(NS(=O)(=O)c2cc(-c3nnnn3C)ccc2OC)cc1, the AC50 is reported as 14.1 µM (active). With Cn1nnnc1SCC(=O)Nc1ccccc1[N+](=O)[O-] the “activity, negative = inhibition” value was -18%. Work on O=C(O)c1ccccc1C(=O)Nc1ccc(S(=O)(=O)Nc2nccs2)cc1 yielded an activity, negative = inhibition of 32.7% [at 25.6 µM]. For Cc1nnc(-c2cnn(-c3ccccc3)c2N)n1Cc1ccc(F)cc1, the AC50 was 17.8 µM (active). Cc1ccccc1C(=O)NN(C)c1nc2ccccc2nc1C(F)(F)F was tested, and the AC50 was 0.355 µM (active). For O=C(O)c1c(Cl)c(Cl)c(Cl)c(Cl)c1C(=O)Nc1ccc2cn[nH]c2c1, the activity, negative = inhibition was -27.8% [at 11.4 µM]. With Cc1nn(CC(=O)NCc2ccccc2Cl)c(C)c1[N+](=O)[O-] the AC50 was 15.8 µM (active). Cc1cc(C)n(CC(O)COc2ccccc2)n1 (stereo unspecified) was tested, and the AC50 was 8.91 µM (active). CN(C)c1ncc2nc(CCc3ccccc3)c(=O)n(Cc3cccs3)c2n1 was tested, and the AC50 was 6.31 µM (active). Compound CO[C@H]1COC(=O)[C@@H](CCSC)NC(=O)C/C=C\[C@@H](C)[C@H](OC)COC(=O)[C@@H](OCc2ccccc2)/C=C\[C@@H]1C has an activity, negative = inhibition of -26% [at 11.4 µM]. For CCC1=NN(C(=O)CCc2ccccc2)C(O)(C(F)(F)F)C1 (stereo unspecified), the AC50 was 0.224 µM (active). For c1ccc(Cn2c(CN3CCCC3)nc3ccccc32)cc1, the AC50 was 3.55 µM (active). For Cc1ccc(-n2nc(C)c3c2OC(N)=C(C#N)C3c2ccco2)cc1 (stereo unspecified), the AC50 was 8.91 µM (active). CSc1nc2n(n1)C(c1cccc(F)c1)C(C(=O)Nc1ccc(C)cc1C)=C(C)N2 (stereo unspecified) was tested, and the “activity, negative = inhibition” value was 21.6%. CCN(c1ccc(NC(=O)COC(=O)c2ccc3ccccc3n2)cc1)C(C)C was tested, and the AC50 was 4.47 µM (active). In the case of C[C@@H](C(=O)NCc1ccccn1)[C@@H]1C[C@@]1(C)[C@@H](NC(=O)OCc1ccccc1)c1ccccc1, the AC50 is reported as 2.51 µM (active). For CC(=O)Nc1ccc(S(=O)(=O)N2CCN(c3nc(NC4CCCC4)c4ccccc4n3)CC2)cc1, the AC50 was 7.08 µM (active). For Cc1ccc(OCC(=O)NNC(=O)CCc2ccccc2)cc1, the “activity, negative = inhibition” value was -31.3%. O=S(=O)(c1ccccc1)N1N=C(c2cccs2)CC1c1ccc(Br)cc1 (stereo unspecified) was tested, and the AC50 was 2 µM (active). For Cc1c(C(=O)N2CCCCCC2)nnn1-c1nonc1N, the AC50 was 7.94 µM (active). CO[C@@H]1COC(=O)[C@H](COCc2ccccc2)NC(=O)C/C=C\[C@@H](C)[C@H](OC)COC(=O)[C@@H](C)NC(=O)C/C=C\[C@H]1C was tested, and the activity, negative = inhibition was 5.67% [at 11.4 µM]. COc1cccc(CNc2ccc(F)c(Cl)c2)c1O was tested, and the AC50 was 3.16 µM (active). With Cc1ccccc1C(=O)c1c[nH]c(C(=O)NCC2CCCO2)c1 (stereo unspecified) the AC50 was 1 µM (active). For CCNC(=O)NC(=O)CSc1nc2ccccc2n1CC(C)C, the AC50 was 5.62 µM (active). COC(=O)C/C=C\[C@@H](C)[C@@H](/C=N\O[C@@H](C)c1cn([C@H](CO)Cc2ccccc2)nn1)NS(=O)(=O)c1ccc(C)cc1 was tested, and the activity, negative = inhibition was 14.8% [at 11.4 µM] and -27.5% [at 11.4 µM]. COc1cc(/C=C(/NC(=O)c2ccccc2)C(=O)Nc2ccccc2)c([N+](=O)[O-])cc1OC was tested, and the AC50 was 15.8 µM (active). With Cn1c(CNC(=O)Nc2ccccc2)nnc1SCc1ccccc1 the AC50 was 7.08 µM (active). CC(CCc1ccccc1)NS(=O)(=O)c1ccccc1 (stereo unspecified) was tested, and the AC50 was 2.51 µM (active). COC(=O)C(NS(=O)(=O)c1ccc(NC(C)=O)cc1)C(C)C (stereo unspecified) was tested, and the AC50 was 3.16 µM (active). For NC(N)=NC(=O)c1nc(Cl)c(N2CCCCCC2)nc1N, the AC50 was 5.01 µM (active). Cc1nc([N+](=O)[O-])c(N2CCN(C)CC2)n1Cc1ccccc1 was tested, and the “activity, negative = inhibition” value was -21%. Cc1cc(=O)[nH]c2c1c(C)nn2C1CCOC(C)(C)C1 (stereo unspecified) was tested, and the “activity, negative = inhibition” value was -18.9%. With Clc1ccccc1-c1nc(NC2CCNCC2)c2ccccc2n1 the “activity, negative = inhibition” value was 4.11%. Work on NC(=S)SCCC(=O)O yielded an activity, negative = inhibition of -6.93% [at 11.4 µM]. With C=CCSc1ccsc1C(=O)O the “activity, negative = inhibition” value was -21.7%. For Cc1cc([N+](=O)[O-])ccc1-c1ccc(C2Nc3ccccc3C(=O)N2O)o1 (stereo unspecified), the AC50 was 4.47 µM (active). For CCN1CCC[C@@H]1CNC(=O)c1cc(S(N)(=O)=O)ccc1OC, the “activity, negative = inhibition” value was -20.4%. With COc1cccc(-c2csc(N3CCN(C(=S)Nc4ccccc4)CC3)n2)c1 the AC50 was 1.78 µM (active). In the case of COc1ccc(NC(=O)c2ccc3c(=O)n(Cc4ccco4)c(=S)[nH]c3c2)c(OC)c1, the AC50 is reported as 4.47 µM (active). Cc1nc2c(OCc3ccccc3)cccn2c1CC#N was tested, and the “activity, negative = inhibition” value was -11.3%.
